# Source: PubChem BioAssay AID1634 (National Center for Advancing Translational Sciences (NCATS), 2009)
# Out of some 260,000 compounds screened, about 150 (0.058%) were called active. The list comes from a sample in which actives are over-represented; it also holds similar structures and randomly drawn compounds. Unmarked numbers belong to inactive results. The call rests on the fitted dose curve; in most records, active means well fitted inhibition curve with a large enough effect; inconclusive means small, poorly fitted or top-dose-only effect; inactive means no such curve, though single readings can be large or run the other way.
# Target: Pyruvate kinase PKM (Homo sapiens) (UniProt P14618)
# Sequence (P14618 whole entry, looked up, canonical isoform): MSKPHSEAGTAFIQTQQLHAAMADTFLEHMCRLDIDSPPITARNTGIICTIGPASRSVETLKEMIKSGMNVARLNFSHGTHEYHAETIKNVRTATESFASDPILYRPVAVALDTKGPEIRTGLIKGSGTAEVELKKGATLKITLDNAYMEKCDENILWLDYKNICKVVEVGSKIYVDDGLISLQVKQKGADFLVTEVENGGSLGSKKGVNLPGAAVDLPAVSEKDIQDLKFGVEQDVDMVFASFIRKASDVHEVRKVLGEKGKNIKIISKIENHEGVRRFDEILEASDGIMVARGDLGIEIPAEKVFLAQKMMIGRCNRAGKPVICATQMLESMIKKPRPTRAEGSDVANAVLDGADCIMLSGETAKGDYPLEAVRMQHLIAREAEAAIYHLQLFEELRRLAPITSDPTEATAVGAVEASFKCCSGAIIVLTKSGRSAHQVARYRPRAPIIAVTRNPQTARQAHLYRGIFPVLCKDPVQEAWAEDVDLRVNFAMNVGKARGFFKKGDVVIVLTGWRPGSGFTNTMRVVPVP
# Assay: qHTS Assay for Inhibitors of Human Muscle isoform 2 Pyruvate Kinase; further: nearly all actives have a fitted effect of over 60% in size;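 on activity change, negative = inhibition: plate controls were uninhibited enzyme wells for no effect and no-enzyme wells for full effect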
# Details: purified PKM2, ATP generation, Kinase-Glo luminescence; series mostly up to 57.5 µM; activity change, negative = inhibition: at the top concentration
# Experimental: NIH Chemical Genomics Center [NCGC] Matthew G. Vander Heiden, M.D., Ph.D. [Harvard Medical School, 77 Avenue Louis Pasteur, Boston, MA 02115] […] ATP generation was detected in a coupled reaction by luciferase-mediated luminescence, an ATP-dependent process. […] The enzyme was assayed at an intermediate level of activity to screen for both inhibitors and activators.
# NCGC Assay Protocol Summary: Three uL of substrate mix (at r.t.) in assay buffer (50 mM Imidazole pH7.2, 50 mM KCl, 7 mM MgCl2, 0.01% Tween 20, 0.05% BSA) was dispensed into white solid bottom 1,536 well microtiter plates so that the final concentrations of substrates in the assay were 0.1 mM ADP and 0.5 mM PEP. 23 nL of compound were delivered by a pin tool and 1 uL of enzyme mix in assay buffer (4 degree Celsius) was added. Plates were incubated at room temperature for 1 hour. Two uL of detection mix (Kinase-Glo, Promega; at 4 degree Celsius protected from light) was added and luminescence read by a ViewLux (Perkin Elmer) at 5 second exposure/plate. Data were normalized to the uninhibited and AC100 inhibition (no enzyme). To monitor activation, the first column contained a titration of the activator, NCGC00031955-01 (16-point 1:2 dilutions in duplicate starting at 57 uM) and the first 16 rows of column 4 contained 57 uM of NCGC00031955-01.
# Potency means the concentration at half of the fitted maximal effect.
Structure (SMILES),"activity change, negative = inhibition [%]",Potency
O=[N+]([O-])c1ccccc1Nc1ccc(O)cc1,41.2,
COc1ccc(-c2csc(Cc3nc(O)cs3)n2)cc1,31.4,
CCc1nnc(NS(=O)(=O)c2ccc(NS(=O)(=O)c3ccccc3)cc2)s1,52.4,
COc1ccc(C(=O)NC(=S)Nc2ccc(Cl)cn2)cc1OC,71.8,
Cc1cc(C)c(S(=O)(=O)N2C=CC(C(F)(F)F)=NCC2)c(C)c1,41.1,
S=c1nc(C23CC4CC(CC(C4)C2)C3)nc2sccn12,-3.34,
O=C(Cn1c(COc2ccccc2)nc2ccccc21)Nc1cc(Cl)c(Cl)cc1Cl,4.1,
Cn1c(SCC(=O)N/N=C/c2ccc(O)c(O)c2)nc2ccccc21,61.5,
Cc1cc(NC(=O)CSc2nnc(-c3ccc(Cl)s3)o2)no1,98.8,
COC(=O)C1=C(C)NC(=O)CC1c1ccccc1OC (centres undefined),79.9,
COC(=O)c1[nH]c2ccccc2c1NC(=O)CN1CCCc2ccccc21,103,
Cn1c2ccccc2c(=O)c2c(=O)n(Cc3ccco3)c(COc3ccccc3)nc21,40.6,
NC(=O)COC(=O)/C=C/c1ccc2ccccc2n1,57.7,
O=C(CCC(=O)N1CCN(S(=O)(=O)c2ccccc2)CC1)NC1CCCc2ccccc21 (centres undefined),32.8,
O=S(=O)(Nc1nccs1)c1ccc2c(c1)OCCO2,44.3,
O=c1[nH]c(-c2cccs2)nc2ccccc12,-18.3,
O=C(COC(=O)CCC(=O)c1cccs1)NCc1ccco1,33.7,
O=[N+]([O-])c1cc(Br)c(O)c(/C=N/Nc2nc3ccccc3s2)c1,59.9,
CCn1c(NCCc2ccc(OC)c(OC)c2)nc2c1c(=O)n(C)c(=O)n2C,64.1,
Cc1cc(C)n(CCC(=O)N2CCN(S(=O)(=O)c3ccc(C)c(C)c3)CC2)n1,37.7,
Cc1ccc(OS(=O)Nc2cccc3nccnc23)cc1 (centres undefined),34.3,
N#Cc1ccc(OCc2nnc(-c3ccc([N+](=O)[O-])cc3)o2)cc1,60.7,
O=C(CSc1nnc(-c2ccc(NS(=O)(=O)c3ccccc3)cc2)o1)NCC1CCCO1 (centres undefined),41.2,

Structure (SMILES),"activity change, negative = inhibition [%]",Potency
CN(C)N=Nc1ccc2nc[nH]c2c1,85.6,
COC(=O)c1cc2c(N)c(C(=O)c3ccc(Cl)cc3)sc2nc1C(OC)OC,-1.08,
CN(C)c1ccc(C=C2C(=O)OC3(CCCC3)OC2=O)cc1,73.8,
CN(C)c1nc(N)nc(CSc2nnnn2-c2cccc3ccccc23)n1,42.7,
CN(C)S(=O)(=O)c1ccc(NC(=O)COC(=O)c2n[nH]c3ccccc23)cc1,38.3,
COc1ccc(S(=O)(=O)Nc2ccc(F)cc2)c(C)c1C,32.9,
COc1cccc(CNC(=O)CCC2CCCN(C(=O)c3cc(C)[nH]n3)C2)c1 (centres undefined),58.5,
COc1cccc(/C=N\NC(=O)C2=NNC(=O)C2C)c1O (centres undefined),,17.8 µM (active)
CCc1nnc(NC(=O)CSc2nc3c(c(=O)n2-c2ccccc2OC)SCC3)s1,30.9,
Cc1ccc(C)c(S(=O)(=O)Nc2cccc(-n3cnnn3)c2)c1,64.8,
O=S(=O)(c1ccc(F)cc1)N1CCN(C(=S)NCc2ccco2)CC1,38.3,
O=C(NCc1cccs1)C1CCN(S(=O)(=O)c2ccc3c(c2)OCCO3)CC1,136,
CCCc1nc(N2CCN(C)CC2)c2sc(=S)n(-c3ccccc3)c2n1,39.2,
Cc1cc(-c2ccc(/C=N/n3cnnc3)o2)c([N+](=O)[O-])cc1C,36.9,
CCC1CCCCN1CCCNC(=O)Cn1nc(-c2ccccc2)ccc1=O (centres undefined),37.6,
O=S(=O)(c1ccc(Br)cc1)c1nc(-c2ccccc2)oc1NCc1cccnc1,41.4,
S=c1[nH]nc(-c2cccs2)n1/N=C/c1cn(-c2ccccc2)nc1-c1ccc(Cl)cc1,39.3,
CN(C)/C=C1\C=C(c2ccccc2)OC1=O,30.6,
CC(=O)c1c(C)[nH]c(C(=O)Nc2cc(S(=O)(=O)N(C)C)ccc2C)c1C,72.8,
CCOc1ccc(S(=O)(=O)Nc2nccs2)cc1,35.4,
Cc1ccc(CNC(=O)C2CCCN2C(=O)NCc2ccccc2)cc1 (centres undefined),-1.6,
O=c1cc(CO)oc(C(Nc2cccc([N+](=O)[O-])c2)c2ccccn2)c1O (centres undefined),37.9,
CN(CCc1ccccc1)c1ccc([N+](=O)[O-])cn1,41.5,

Structure (SMILES),"activity change, negative = inhibition [%]",Potency
CC(C)Nc1ncnc2c1nnn2Cc1ccccc1,51.7,
CC(=O)c1cc(C#N)c(SCC(=O)Nc2nccs2)nc1C,86.5,
Cc1noc(C)c1C(=O)OCC(=O)N1CCN(S(=O)(=O)c2ccc3ccccc3c2)CC1,50.8,
c1cc(-n2cnnn2)ccc1NC1=NCCC1,65.9,
Cc1ccc(N(C(=O)c2ccc(CN3CCOCC3)o2)C(C(=O)NCCC(C)C)c2cccs2)c(C)c1 (centres undefined),33.7,
CC(C)(C)C(=O)OCc1nc(-c2ccc(O)c(O)c2)cs1,34.7,
COc1ccccc1C(=O)N/C(=C/c1ccco1)C(=O)Nc1ccc(C(=O)O)cc1,30.1,
CCNc1nc(NC(C)C)nc(OCCOC(=O)c2ccccc2)n1,51,
CCC(C)(C)NC(=O)C1c2ccccc2Oc2ccccc21,30.6,
O=C(c1ccc(-c2ccccc2)cc1)C1CCCN(C(=O)c2cncs2)C1 (centres undefined),71.3,
Nc1ccccc1Sc1cc(Cl)nnc1Cl,35.4,
CC1CC(c2ccccc2)n2nc(NC(=O)c3cccs3)nc2N1 (centres undefined),90.6,
O=C(c1c(F)cccc1Cl)N1CCN(S(=O)(=O)c2ccc3c(c2)OCCCO3)CC1,55.2,
O=C(NCc1ccccn1)c1c(O)c2c([nH]c1=O)CCCC2,82.1,
COc1ccc(CS(=O)/C(Cl)=C(/Cl)C(=O)Nc2ccc(OC)nc2)cc1 (centres undefined),42.8,
O=C(NCc1ccco1)c1cccn2c(=O)c3c4c(sc3nc12)CCCC4,112,
COC(=O)[C@@]1(Cc2ccccc2)[C@H]2c3cc(C(=O)N4CCCC4)n(Cc4ccc(C)o4)c3C[C@H]2CN1C(=O)c1ccccc1,69,
O=C(c1ccc[nH]c1=S)N1CCN(S(=O)(=O)c2ccc(Br)cc2Cl)CC1,54.6,
COc1ccc(C2CC(c3ccc([N+](=O)[O-])cc3)=NN2C(C)=O)cc1 (centres undefined),74.6,
O=C(Cc1cccs1)Nc1nnc(SCc2ccc(F)cc2)s1,45.8,
O=C(COc1cc(Cl)c(Cl)cc1Cl)NCCc1ccccn1,41.2,
Cc1ccc(S(=O)(=O)N2CCCC2C(=O)NCc2ccco2)cc1 (centres undefined),31.4,
Nc1cccc(S(=O)(=O)Nc2ccc(SC(F)F)cc2)c1,131,
